FUS yeast rescue – suppressors of FUS proteinopathy in yeast; S. cerevisiae FUS-expressing, growth rescue, OD600, 24 h; Potency, µM (top dose mostly 76.6 µM), most hits filed as activators; 390,000 tested, 0.24% active; AID 1347120; further: nearly all actives have a fitted effect of over 55% in size
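Restored growth of FUS-toxic S. cerevisiae, read as 600 nm absorbance after 24 h at 30C in galactose medium (starting OD 0.005). Controls CP55940 and DMSO.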
LDHA inh – blocks human lactate dehydrogenase A. AID 1347041. purified LDHA, NADH/diaphorase-resazurin fluorescence; hits give low values. 480,000 tested, 0.15% active. P00338. activity change, % (values are at about 110 or 230 µM); in the data active means activity change below about -30%; inconclusive means mostly about -25% to -30%
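LDH5 2 nM; NADH 0.06 mM, pyruvate 0.2 mM; 200 mM Tris pH 7.4, EDTA, Tween-20; 5 min RT. Detection: diaphorase 0.133 mg/mL + resazurin 37 µM, fluorescence ex540/em590 at 0 and 20 min; normalized to enzyme-free and DMSO wells.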
TDP-43 yeast inh – rescues yeast growth from TDP-43 toxicity. Potency, µM (highest dose often 46.1 µM), most hits filed as activators. TDP-43 expressing yeast growth rescue, BacTiter-Glo, 24 h. 410,000 tested, 1.8% active; further: nearly all actives have a fitted effect of over 50% in size
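Readout is BacTiter-Glo luminescence of cell growth, so inhibitors register as activators. TDP-43-expressing yeast at OD600=0.02 in galactose medium, after raffinose pregrowth to mid-log, were incubated with compound for 24 hr at 30 deg C.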
aSyn rescue – rescues yeast growth from alpha-synuclein toxicity; Yeast expressing alpha-synuclein, growth rescue, BacTiter-Glo, 24 h; Potency, µM (highest dose often 46.1 µM), hits mostly activators; 370,000 tested, 0.14% active; AID 652106; further: nearly all actives have a fitted effect of over 65% in size
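Screening used galactose-induced yeast with toxic alpha-synuclein levels, exposed to compound for 24 hr at 30 deg C. Cell growth, read with BacTiter-Glo luminescence, gave the measured signal.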
Abeta rescue – restores growth of yeast expressing A-beta42 peptide; yeast expressing A-beta42, growth rescue, OD600, 48 h; response scale: 0% DMSO, 100% iron-clioquinol control; Potency, µM (series often up to 46.1 µM), usual class: activators; 410,000 tested, 0.063% active; further: nearly all actives have a fitted effect of over 55% in size
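Yeast growth medium received pinned compounds, then yeast cells expressing toxic A-beta were added; plates incubated at 30 C for 48 hr. Growth read as absorbance at 600 nm, normalized to DMSO and equimolar FeCl3 plus clioquinol controls.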
IDH1 R132H inh – blocks human mutant IDH1 R132H enzyme. 390,000 tested, 0.093% active. IDH1-R132H enzyme, NADPH consumption, diaphorase/resazurin fluorescence. AID 602179. Potency, µM (titrated, usually from 76.6 µM), hits mostly inhibitors; further: nearly all actives have a fitted effect of over 65% in size
Target sequence (O75874 whole entry R132H, stated change not applied): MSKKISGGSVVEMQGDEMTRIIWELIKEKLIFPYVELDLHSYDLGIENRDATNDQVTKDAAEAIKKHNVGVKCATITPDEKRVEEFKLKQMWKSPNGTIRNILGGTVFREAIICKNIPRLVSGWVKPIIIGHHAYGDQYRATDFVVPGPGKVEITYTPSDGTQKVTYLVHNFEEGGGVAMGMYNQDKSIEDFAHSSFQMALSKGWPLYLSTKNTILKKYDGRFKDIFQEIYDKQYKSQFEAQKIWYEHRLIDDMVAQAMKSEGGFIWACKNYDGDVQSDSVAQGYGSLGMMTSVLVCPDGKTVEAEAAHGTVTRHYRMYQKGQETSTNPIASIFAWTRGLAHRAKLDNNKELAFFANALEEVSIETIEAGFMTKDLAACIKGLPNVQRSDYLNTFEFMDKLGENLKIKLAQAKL
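IDH1-R132H (0.5 ug/mL dispensed) in pH 7.5 Tris buffer was preincubated 30 min with compound, then given a substrate mix of 0.016 mM NADPH and 2 mM alpha-KG for 80 min at room temperature; remaining NADPH was read by diaphorase/resazurin fluorescence.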
A number is an active result; n = inactive; u = inconclusive; x = no result given. Compounds with a hit are over-represented: about 2% of the library has one in this group of screens. Unless noted, the call rests on the fitted dose curve; in most records, active means well fitted curve in the direction sought with a large enough effect; inconclusive means small, poorly fitted or top-dose-only effect, or another doubt; inactive means no such curve, though single readings can be large; an effect the other way counts as inactive or inconclusive.

SMILES	FUS yeast rescue	LDHA inh	TDP-43 yeast inh	aSyn rescue	Abeta rescue	IDH1 R132H inh
C/C(C=NNC(=O)c1cc(-c2ccc(C)c(C)c2)n[nH]1)=C/c1ccco1	n	x	x	x	x	x
CCc1ccc(S(=O)(=O)NCc2cccn2Cc2cccc(C)c2)cc1	n	n	n	x	n	n
CSc1nc(Nc2cccc(F)c2)c(C#N)c(-c2ccccc2)n1	x	n	x	x	x	x
CCCC1CCC(c2ccc(/C(N)=N/O)cc2)CC1 (stereo not given)	n	n	3.5µM	n	n	n
CCC1(C(=O)c2ccc(Cl)cc2)C2c3ccccc3OC(=O)C21C(=O)Nc1ccccc1 (stereo not given)	x	n	n	14.1µM	n	n
Cc1ccc(-c2cc(Nc3cccc(C(=O)N(C)Cc4ccccc4)c3)ncn2)cc1	x	n	x	x	x	x
Cc1ccc(C(=O)NC2CCCc3ccccc32)cc1[N+](=O)[O-] (stereo not given)	n	n	10µM	n	n	n
c1ccc2c(c1)ncc1cccn12	n	n	n	n	n	n
Cc1ccccc1NC(=O)Cc1nc(-c2c(N)n(C)c(=O)n(C)c2=O)cs1	x	n	x	x	x	x
Cc1ccc2[nH]cc(C(C(=O)O)N3CCN(Cc4cccc(Cl)c4)CC3)c2c1 (stereo not given)	x	n	x	x	x	x
O=C(O)/C=C/c1ccc(-c2ccc(Br)cc2Cl)o1	x	n	x	x	x	x
CNC(=S)N1N=C(c2ccc(OC)cc2)CC1c1ccccc1Cl (stereo not given)	n	n	3.16µM	n	n	n
COc1ccc(C(=O)/C(C#N)=C\c2cc(Br)ccc2OC)cc1	x	n	x	x	x	x
CCn1cc(C(=O)N2CCN(c3ccc(OC)cc3)CC2)c2cc(OC)c(OC)cc2c1=O	n	n	n	n	n	n
Cn1c(CC(=O)Nc2cccc(C(F)(F)F)c2)nnc1SCC(=O)c1ccc(C#N)cc1	x	-32	x	x	x	x
C(=C\c1ccccc1)/CN(C/C=C/c1ccccc1)CCN1CCOCC1	x	n	x	x	x	x
COc1cccc(-c2ncc3ccccc3c2COC(=O)c2cccs2)c1	n	n	35µM	n	n	n
O=C(COc1ccc2ccccc2c1)Nc1cnc2ccccc2c1	x	-33	x	x	x	x
COc1ccccc1N1CCN(C(=O)COc2ccccc2C#N)CC1	n	n	u	x	n	n
COc1ccc(C(O)c2nc(-c3cc(F)cc(F)c3)cs2)cc1 (stereo not given)	n	n	35µM	u	u	x
O=C(CCCc1nc(-c2ccc(Cl)cc2)no1)Nc1cccnc1	n	n	15.8µM	u	n	n
Cc1ccc(N2CC(C(=O)Nc3nnc(SCc4ccccn4)s3)CC2=O)cc1 (stereo not given)	n	n	n	n	n	n
COc1ccc(N2CCN(c3nc(-c4cccs4)nc4ccccc34)CC2)cc1	u	n	13µM	n	n	n
Cc1ccc(NC(=O)CS(=O)CC(=O)Nc2ccc(N3CCOCC3)cc2)cc1Cl (stereo not given)	n	-31	n	n	n	n
O=C(NC1CCCCC1)C(c1ccc(F)cc1)N(Cc1ccco1)C(=O)Cn1nnc2ccccc21 (stereo not given)	n	n	n	n	n	n
SMILES	FUS yeast rescue	LDHA inh	TDP-43 yeast inh	aSyn rescue	Abeta rescue	IDH1 R132H inh
CC1Sc2ccc(C(=O)NO)cc2NC1=O (stereo not given)	x	n	x	x	x	x
O=C(CSc1ncc(S(=O)(=O)c2ccc(Cl)cc2)c(=O)[nH]1)Nc1cccc(C(F)(F)F)c1	n	n	n	x	n	u
CCCCN1C(=O)C2(OCCCO2)c2cccc(C)c21	n	n	20µM	n	n	n
O=C(Nc1ccc(F)cc1)C1CCCCC1	n	n	n	n	n	n
COc1ccc(-c2nn3c(-c4ccccc4)nnc3s2)cc1	u	n	14µM	n	n	n
Cc1ccc(C)c(NC(CNS(=O)(=O)c2ccccc2)c2ccccc2)c1 (stereo not given)	x	n	x	x	x	x
O=S(=O)(NCCc1csc(-c2ccc(F)cc2)n1)c1ccc(Cl)cc1	n	n	11µM	x	6.3µM	n
COc1ccc(C2C=C(c3ccc(Br)cc3)Nc3ncnn32)cc1 (stereo not given)	x	n	x	x	x	x
O=C(/C=C/c1ccccc1)NC(=S)NNC(=O)c1ccco1	u	n	11.2µM	3.55µM	n	n
CC(=O)c1cccc(NC(=O)C2CCCN2S(=O)(=O)c2ccccc2C(F)(F)F)c1 (stereo not given)	n	n	n	n	n	n
N#Cc1cccc(C(=O)Nc2ccc(Cl)c(C(F)(F)F)c2)c1	x	n	x	x	x	x
Cc1cc(C)c(S(=O)(=O)c2ccccc2)c(OC(=O)c2c(Cl)cc(Cl)cc2Cl)n1	n	n	n	u	n	n
C[C@H]1C[C@H]2[C@@H]3CCC4=CC(=O)C=C[C@]4(C)[C@@]3(F)[C@@H](O)C[C@]2(C)[C@@]1(O)C(=O)CO	n	n	n	n	n	n
O=C(Nc1ncc2c(n1)-c1ccccc1CC2)c1cccc(Cl)c1	x	n	12.6µM	n	n	n
Cc1cccc(-n2nnnc2SCC(=O)c2ccc(Br)s2)c1	x	n	x	x	x	x
CC1CC(C)CN(C(=O)c2ccc3c(c2NCCO)C(=O)c2ccccc2C3=O)C1 (stereo not given)	n	n	18µM	n	n	n
O=S(=O)(Nc1ccc2c(c1)OCCO2)c1ccc2oc3ccccc3c2c1	n	n	u	25µM	n	n
O=[N+]([O-])c1cccc(-c2ccc(SCc3cccnc3)nn2)c1	n	n	16µM	n	n	n
COc1ccc(-c2csc(-c3cccnc3)n2)cc1C	n	n	16µM	n	n	n
COc1ccc(-c2noc(-c3cc(C(C)C)[nH]n3)n2)cc1	n	n	20µM	x	u	n
Brc1ccc(-c2csc(-c3ccncc3)n2)cc1	x	n	11µM	n	n	n
Oc1ccc2ccccc2c1CN(Cc1ccccc1)Cc1ccccc1	x	n	x	x	x	x
CN1CCN(C(=O)C2CCCN(S(=O)(=O)c3ccc(Cl)cc3)C2)CC1 (stereo not given)	n	-33	n	n	n	n
Cc1ccc(-c2cc(C(=O)NCCN(C)C)c3cc(Br)ccc3n2)o1	x	n	x	x	x	x
CC(C)CNC(=S)NC(=O)c1ccc(F)cc1	x	n	14.1µM	n	n	n

Bioassay records as filed in PubChem BioAssay.
